LGR2 antag – Drosophila LGR2 receptor signaling inhibition | HEK293 LGR2, CRE-luciferase, bursicon-stimulated, 4 h | inhibition, % at 9.99 µM | actives 0.35% (n = 380,000) | AID 720647;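 active = drop in luminescence signal, shown as inhibition above about 50% in the replicate tests, limit read from the data, passing the limit was not always enough; inconclusive = probably only some replicates passing the limit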;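 also: agonist challenge used bursicon conditioned medium at about half maximal strength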
TROY NFkB inh – inhibitors of TROY-dependent NF-kB signaling; actives 0.98% (n = 360,000); Q293 LMP1-TROYcd NF-kB luciferase reporter, 4 h; inhibition, % at 10 µM;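 active = compounds whose plate-normalised and pattern-corrected inhibition of the luciferase reporter signal at the single screening dose is 50% or more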
EBV LMP1 NFkB – Epstein-Barr LMP1 NF-kappaB reporter inhibition. inhibition, % at 12.5 µM. LMP1-induced NF-kappaB luciferase reporter cells, luminescence. AID 504558. actives 0.69% (n = 350,000); in the data active = inhibition above about 41%; inconclusive = no clear call, values can overlap the other calls;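 also: 0% = neutral control wells and 100% = reference inhibitor control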
TWEAK Fn14 block – blocks TWEAK-Fn14 interaction in a reporter cell assay; TWEAK-stimulated Fn14 reporter cells, luciferase luminescence, 8 h; inhibition, % at 10 µM; actives 2% (n = 360,000); in the data active = inhibition above about 50%
EWS-Fli block – blocks EWS/Fli oncoprotein-driven transcription; A673 NR0B1-luciferase reporter, viability-normalised; actives 0.67% (n = 350,000); inhibition, % at 12.6 µM;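 active = mean inhibition of at least 50% after viability correction, with every replicate also passing that limit; inconclusive = mean reaches 50% but only one of two replicates passes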;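 also: firefly luciferase signal divided by Alamar Blue viability fluorescence both relative to DMSO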
Active calls of the source: *; ? = inconclusive; . = no result shown; ! = repeats disagree. In the library only some 2.5% were active in any assay of this set; here they are far more common.

SMILES | LGR2 antag | TROY NFkB inh | EBV LMP1 NFkB | TWEAK Fn14 block | EWS-Fli block
CN(C)c1ccc(CN2CC=C(c3ccc(F)cc3)CC2)cc1 | 13 | 25 | -4 | 3 | .
CC(C)c1ccc(N=Nc2c(O)[nH]c(=O)[nH]c2=O)cc1 | -38 | -54 | -5 | -27 | -66
COc1ccc2c(c1)[nH]c1c(C)nccc12 | 35 | 50 | 38 | 65* | 16
O=c1[nH]c(=S)[nH]c(O)c1N=Nc1ccc(SC(F)F)cc1 | 10 | 18 | 21 | 58* | -2
Nc1c(C(=O)NCc2ccco2)c2nc3ccccc3nc2n1Cc1ccccc1 | 5 | 43 | 2 | 50* | .
Cn1cccc1CNCCc1ccccc1F | . | 15 | -9 | -8 | .
COc1ccc(CC2NCC(O)C2OC(C)=O)cc1 (stereo unspecified) | . | 88* | 88* | 100* | 59*
O=C(Cc1ccccc1)N1CCCCN2[C@@H](CO)[C@H](c3ccc(-c4ccccc4)cc3)[C@@H]2C1 | 14 | . | . | . | .
Nc1c(C(=O)NCc2ccco2)c2nc3ccccc3nc2n1Cc1ccc(F)cc1 | -23 | 62* | -5 | 22 | .
O=Cc1cn(Cc2cccc([N+](=O)[O-])c2)c2ccccc12 | 87* | 68* | 89* | 28 | 7
CC(O)C1C=CC=CC(=O)OC2CC3OC4C5OC5(C)CCC4(COC(=O)C4OC4(C)C(O)CO1)C2(C)C31CO1 (stereo unspecified) | 101* | 85* | 84* | 99* | 29
O=C(Cc1ccccc1)N1CCCCN2[C@H](C1)[C@H](c1ccc(C#Cc3ccccc3)cc1)[C@@H]2CO | 9 | . | . | . | .
O=C(O)[C@H]1[C@H](CO)[C@H]2Cn3c(ccc(-c4cncnc4)c3=O)[C@@H]1N2C(=O)NC1CCCC1 | -15 | . | . | . | 6
Clc1ccc(C[n+]2c(-c3ccccc3)cc(-c3ccccc3)cc2-c2ccccc2)cc1 | 9 | 51* | ? | 73* | 44
CC(C)CCn1c(N)c(C(=O)OCC2CCCO2)c2nc3ccccc3nc21 (stereo unspecified) | . | 60* | -5 | 49 | .
CC[C@H]1CN2CCC1C[C@H]2[C@H](O)c1ccnc2ccc(OC)cc12 (stereo partly specified) | . | -6 | 69* | -11 | 9
O=[N+]([O-])c1ccccc1-c1cc(-c2ccccc2)cc(-c2ccccc2)[n+]1Cc1ccccc1Cl | 40 | . | . | . | 51*
COC(=O)C1=C(c2ccc(F)cc2OCc2ccccc2)C[C@@H]2CC[C@H]1N2C(=O)NC(C)C | 18 | -7 | 49* | 10 | 2
COCCOC(=O)c1c(N)n(Cc2ccccc2)c2nc3ccccc3nc12 | . | 65* | 21 | 20 | .
O=C(Cc1ccccn1)N1CCCCN2[C@H](CO)[C@@H](c3ccc(-c4ccccc4)cc3)[C@@H]2C1 | 20 | . | . | . | -8
COC(=O)C1C2CC[C@@H](CC1OC(=O)c1ccccc1)N2 (stereo partly specified) | . | -11 | 90* | 4 | .
CCCC#Cc1ccc([C@H]2[C@@H](CO)N3CCCCN(C(=O)Cc4ccccn4)C[C@@H]23)cc1 | -9 | . | . | . | -7
CCc1nc2ccc(Br)cc2c(=O)n1-c1ccccc1C(F)(F)F | -5 | 22 | -1 | 20 | .
COc1ccc(OC(=O)N(C)C[C@@H]2OCc3ccccc3-c3c(n(C)c4ccccc34)C(=O)N([C@@H](C)CO)C[C@H]2C)cc1 | 12 | . | . | . | 5
Cc1ccc2nc(N3CCC(C(=O)N4CCC5(CC4)OCCO5)CC3)sc2c1 | . | -8 | 7 | 13 | .
COc1cccc(-c2ccc([C@@H]3[C@H]4CN(C(=O)Cc5ccncc5)CCCCN4[C@H]3CO)cc2)c1 | -12 | . | . | . | .
NCCc1cc(O)c(O)cc1O | 7 | 4 | 5 | 56*! | 12
Oc1ccc2c3c1O[C@H]1[C@@H](O)CC[C@@]4(O)[C@@H](C2)N(CC2CCC2)CC[C@]314 | 3 | -3 | 69*! | 4 | -10
Cc1cc(C=C2C(=O)N(C)C(=S)N(C)C2=O)c(C)n1-c1ccncc1 | 3 | -10 | . | 1 | 9
